In PubChem BioAssay AID1159580 (chemical genetic matrix, 2015):
In all, about 5,500 compounds went through this assay and about 2,000 (36%) were called active. Inconclusive results (about 18%) are left out. No stated cut-off is given here; in the data, active means normalized growth mostly below about 0.91 (no sharp cut-off); inconclusive means no clear call, values can overlap the other calls; inactive means mostly above about 0.92. The list shows a part of the results.

Assay: chemical genetic growth profiling, strain panel (AID 1159580);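 further: tested at 20 µM; growth read once vehicle control cultures reached saturation at 30 °C; 1 = growth at the plate median or of vehicle wells; lower values mean less growth of the strain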
Details: S. cerevisiae deletion strains, growth OD
[1] = locus YAL040C, strain CLN3, active compounds read low
[2] = locus YCL061C, strain MRC1 (second series), active compounds read low
[3] = locus YDR363W, strain ESC2, active compounds read low
[4] = locus YER002W, strain NOP16, active compounds read low
[5] = locus YGR078C, strain PAC10, active compounds read low
[6] = locus YMR307W, strain GAS1, active compounds read low
[7] = locus YNL128W, strain TEP1, active compounds read low
[8] = locus YNL153C, strain GIM3, active compounds read low
[9] = locus YNL175C, strain NOP13, active compounds read low
[10] = locus YNL197C, strain WHI3, active compounds read low
[11] = locus YNL224C, strain SQS1, active compounds read low
[12] = locus YOR083W, strain WHI5 (second series), active compounds read low
[13] = locus YPL241C, strain CIN2, active compounds read low

Measured: normalized growth

C[C@@H]1C(=O)NC2=Nc3cccc(Cl)c3CN21
inactive: locus YAL013W, strain DEP1, active compounds read low 0.983 | [1] 1 | [2] 1 | locus YDR150W, strain NUM1, active compounds read low 1.01 | [3] 1 | [4] 1 | [5] 1 | locus YGR229C, strain SMI1, active compounds read low 1 | [6] 1 | [7] 1.01 | [8] 0.982 | [9] 0.992 | [10] 1 | [11] 1 | locus YNL322C, strain KRE1, active compounds read low 0.997 | [12] 1.01 | locus YPL055C, strain LGE1, active compounds read low 1.02 | [13] 1

O=C1CN2Cc3c(ccc(Cl)c3Cl)N=C2N1
active: locus YEL037C, strain rad23, active compounds read low 1.09 [resistant] | locus YER111C, strain swi4, active compounds read low 1.1 [resistant] | locus YLR342W, strain FKS1, active compounds read low 1.11 [resistant]
inactive: locus YAL021C, strain ccr4, active compounds read low 0.988 | locus YAL026C, strain drs2, active compounds read low 0.976 | locus YAL030W, strain snc1, active compounds read low 0.987 | locus YBL061C, strain skt5, active compounds read low 1 | locus YBR009C, strain hhf1, active compounds read low 0.966 | locus YBR023C, strain chs3, active compounds read low 0.983 | locus YBR171W, strain sec66, active compounds read low 0.967 | locus YBR231C, strain swc5, active compounds read low 0.982 | locus YBR279W, strain paf1, active compounds read low 0.978 | locus YCL011C, strain gbp2, active compounds read low 0.975 | locus YCL016C, strain dcc1, active compounds read low 0.978 | locus YCL061C, strain MRC1, active compounds read low 0.984 | locus YCL069W, strain vba3, active compounds read low 0.986 | locus YCR088W, strain abp1, active compounds read low 1.03 | locus YDL005C, strain med2, active compounds read low 0.96 | locus YDL040C, strain nat1, active compounds read low 0.986 | locus YDR001C, strain nth1, active compounds read low 1.05 | locus YDR069C, strain doa4, active compounds read low 0.972 | locus YDR137W, strain rgp1, active compounds read low 0.962 | locus YDR159W, strain sac3, active compounds read low 0.965 | locus YDR195W, strain ref2 0.961 | locus YDR297W, strain sur2, active compounds read low 0.97 | locus YDR334W, strain swr1, active compounds read low 0.99 | locus YDR335W, strain msn5, active compounds read low 1.01 | locus YDR392W, strain spt3, active compounds read low 0.952 | locus YEL003W, strain gim4, active compounds read low 0.98 | locus YEL061C, strain CIN8 (second series), active compounds read low 1.04 | locus YER015W, strain faa2, active compounds read low 1.03 | locus YER016W, strain bim1, active compounds read low 0.979 | locus YER155C, strain BEM2 (second series), active compounds read low 1.02 | locus YFR010W, strain ubp6, active compounds read low 1.02 | locus YGL167C, strain pmr1, active compounds read low 0.968 | locus YGL173C, strain kem1, active compounds read low 0.972 | locus YGL227W, strain vid30, active compounds read low 0.969 | locus YGL240W, strain doc1, active compounds read low 0.97 | locus YGL253W, strain hxk2, active compounds read low 0.987 | locus YHR013C, strain ard1, active compounds read low 0.956 | locus YHR027C, strain rpn1, active compounds read low 0.996 | locus YHR030C, strain SLT2, active compounds read low 0.984 | locus YHR079C, strain IRE1, active compounds read low 0.996 | locus YHR142W, strain chs7, active compounds read low 1.04 | locus YJL092W, strain hpr5, active compounds read low 0.983 | locus YJL095W, strain BCK1 (second series), active compounds read low 0.982 | locus YJL095W, strain BCK1, active compounds read low 0.973 | locus YJL115W, strain asf1, active compounds read low 1.08 | locus YJL129C, strain trk1, active compounds read low 0.978 | locus YJL154C, strain vps35, active compounds read low 0.976 | locus YJL164C, strain tpk1, active compounds read low 0.999 | locus YJL166W, strain qcr8, active compounds read low 0.993 | locus YJL187C, strain SWE1, active compounds read low 0.977 | locus YJR066W, strain TOR1, active compounds read low 0.929 | locus YKL160W, strain elf1, active compounds read low 0.996 | locus YKR026C, strain gcn3, active compounds read low 0.97 | locus YKR091W, strain srl3, active compounds read low 0.987 | locus YLL001W, strain dnm1, active compounds read low 0.956 | locus YLL026W, active compounds read low 0.975 | locus YLL041C, strain sdh2, active compounds read low 0.975 | locus YLR027C, strain aat2, active compounds read low 0.991 | locus YLR113W, strain HOG1, active compounds read low 1.01 | locus YLR221C, strain rsa3, active compounds read low 1 | locus YLR258W, strain gsy2, active compounds read low 0.979 | locus YLR262C, strain YPT6 (second series), active compounds read low 0.985 | locus YLR320W, strain mms22, active compounds read low 1.01 | locus YLR357W, strain rsc2, active compounds read low 0.925 | locus YLR370C, strain arc18, active compounds read low 0.97 | locus YLR384C, strain iki3, active compounds read low 1.02 | locus YML120C, strain ndi1, active compounds read low 0.996 | locus YMR058W, strain fet3, active compounds read low 0.978 | locus YMR125W, strain sto1, active compounds read low 0.92 | locus YMR129W, active compounds read low 0.964 | locus YMR205C, strain PFK2, active compounds read low 0.949 | locus YMR231W, strain pep5, active compounds read low 0.968 | locus YNL071W, strain lat1, active compounds read low 0.985 | locus YNL183C, strain NPR1, active compounds read low 0.941 | locus YNL209W, strain ssb2, active compounds read low 0.987 | locus YNL248C, strain rpa49, active compounds read low 0.997 | locus YNL322C, strain KRE1 (second series), active compounds read low 0.985 | locus YNR049C, strain mso1, active compounds read low 1.02 | locus YOR001W, strain rrp6, active compounds read low 0.996 | locus YOR070C, strain gyp1, active compounds read low 1.03 | locus YOR080W, strain dia2, active compounds read low 0.963 | locus YOR083W, strain WHI5, active compounds read low 0.999 | locus YOR106W, strain vam3, active compounds read low 0.991 | locus YOR231W, strain MKK1, active compounds read low 0.989 | locus YOR265W, strain rbl2, active compounds read low 0.988 | locus YOR270C, strain vph1, active compounds read low 0.957 | locus YOR290C, strain snf2, active compounds read low 0.957 | locus YPL051W, strain arl3, active compounds read low 1 | locus YPL078C, strain atp4, active compounds read low 0.995 | locus YPL106C, strain sse1, active compounds read low 0.958 | locus YPL240C, strain hsp82, active compounds read low 0.97 | locus YPL256C, strain CLN2, active compounds read low 1.01

CN1CC(O)C(O)C(O)C1CO (stereo unspecified)
inactive: [1] 1 | [2] 1 | [3] 0.997 | [4] 1.01 | [5] 1.01 | [6] 0.998 | [7] 0.975 | [8] 1.01 | [9] 0.992 | [10] 1 | [11] 0.992 | [12] 1 | [13] 1.01
